# Data published in PubChem BioAssay (Tox21).
# Records with an inconclusive call do not appear. Where a call stands in place of a potency, no number is given. The source made the active and inactive calls. Unless noted, calls follow the shape of the dose curve; as a rule, active = well fitted curve in the direction sought with a large enough effect in the repeat runs; inconclusive = weak or mixed curves; inactive = no such curve, though single readings can be large; an effect the other way counts as inactive or inconclusive.
# Key:
# [1] = qHTS assay to identify small molecule antagonists of the glucocorticoid receptor (GR) signaling pathway - cell viability counter screen (AID 720693); also: nearly all actives have a fitted effect of over 55% in size; also: potency is read from the fitted curve at half-maximal effect
# [2] = qHTS assay for identifying genotoxic compounds that show differential cytotoxicity against isogenic chicken DT40 cell lines with known DNA damage response pathways - wild type cell line (AID 743012); also: nearly all actives have a fitted effect of over 60% in size; also: potency is read from the fitted curve at half-maximal effect
# How it was run: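 Cytotoxicity in repair-proficient parental chicken DT40 cells serves as the comparator for Rad54/Ku70- and Rev3-deficient lines. Cells were exposed to compounds for 40 h at 37 C/5% CO2, and ATP-based luminescence (CellTiter-Glo) measured viability.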
# [3] = qHTS assay for identifying genotoxic compounds that show differential cytotoxicity against isogenic chicken DT40 cell lines with known DNA damage response pathways - Rev3 mutant cell line (AID 743014); also: nearly all actives have a fitted effect of over 55% in size; also: potency is read from the fitted curve at half-maximal effect
# [4] = qHTS assay to identify small molecule antagonists of the androgen receptor (AR) signaling pathway - cell viability counter screen (AID 743033; also: nearly all actives have a fitted effect of over 45% in size)
# [5] = molecular target: Androgen receptor (Homo sapiens) (UniProt P10275); experiment: qHTS assay to identify small molecule antagonists of the androgen receptor (AR) signaling pathway (AID 743035; active = well fitted inhibition curve with a large enough effect in the signal ratio in the repeat runs, not every such curve was filed as active; the % refers to the signal ratio)
# Androgen receptor (Homo sapiens), sequence (P10275 whole entry, looked up): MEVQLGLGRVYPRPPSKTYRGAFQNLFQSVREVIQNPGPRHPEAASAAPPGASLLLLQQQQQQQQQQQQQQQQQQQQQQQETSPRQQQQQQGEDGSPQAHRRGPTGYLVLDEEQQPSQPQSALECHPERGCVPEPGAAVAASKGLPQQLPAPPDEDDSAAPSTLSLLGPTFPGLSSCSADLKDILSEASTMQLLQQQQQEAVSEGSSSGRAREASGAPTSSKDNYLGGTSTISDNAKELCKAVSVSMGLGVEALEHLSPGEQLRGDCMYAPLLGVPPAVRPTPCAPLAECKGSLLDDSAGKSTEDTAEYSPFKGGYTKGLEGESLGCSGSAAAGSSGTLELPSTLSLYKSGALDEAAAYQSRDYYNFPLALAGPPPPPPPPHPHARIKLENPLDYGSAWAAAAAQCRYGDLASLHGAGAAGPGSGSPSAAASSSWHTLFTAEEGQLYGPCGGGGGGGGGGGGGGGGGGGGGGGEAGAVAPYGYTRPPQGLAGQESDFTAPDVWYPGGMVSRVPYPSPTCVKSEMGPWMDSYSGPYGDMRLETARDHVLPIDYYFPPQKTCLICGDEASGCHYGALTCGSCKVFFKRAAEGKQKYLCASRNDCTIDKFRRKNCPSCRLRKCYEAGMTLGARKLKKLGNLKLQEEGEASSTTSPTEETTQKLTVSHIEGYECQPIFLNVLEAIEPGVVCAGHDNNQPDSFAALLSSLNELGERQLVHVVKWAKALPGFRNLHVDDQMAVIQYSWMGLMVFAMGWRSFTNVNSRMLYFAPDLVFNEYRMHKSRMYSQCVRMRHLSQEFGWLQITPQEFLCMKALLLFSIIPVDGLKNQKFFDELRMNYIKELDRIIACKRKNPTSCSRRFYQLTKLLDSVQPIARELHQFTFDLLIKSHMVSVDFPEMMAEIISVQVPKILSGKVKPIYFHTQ
# How it was run: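 Steps: seed AR-UAS-bla GripTite HEK293 cells, incubate 4 h at 37C; pin in test compound, then add agonist R1881; incubate 16 h at 37C; add LiveBLAzer B/G FRET substrate, 2 h at room temperature; read fluorescence.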
# [6] = molecular target: Androgen receptor (Homo sapiens) (UniProt P10275); experiment: qHTS assay to identify small molecule agonists of the androgen receptor (AR) signaling pathway (AID 743036; active = well fitted activation curve with a large enough effect in the signal ratio in the repeat runs, with a control signal flat, not every such curve was filed as active; the % refers to the signal ratio)
# How it was run: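 HEK293 cells stably carrying a UAS-driven beta-lactamase reporter (GeneBLAzer AR-UAS-bla-GripTite) were plated at 2,000 cells/well, rested 4 h at 37C, then exposed to compounds in DMSO for 16 h. LiveBLAzer B/G FRET substrate was added for 2 h at room temperature; fluorescence read.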
# [7] = molecular target: Androgen receptor (Homo sapiens) (UniProt P10275); experiment: qHTS assay to identify small molecule agonists of the androgen receptor (AR) signaling pathway using the MDA cell line (AID 743040; also: nearly all actives have a fitted effect of over 20% in size)
# How it was run: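 Cell-based luciferase reporter: MDA-kb2, MMTV promoter (AR + GR response elements). 16 h compound exposure at 37C; ONE-Glo, 30 min RT, luminescence.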
# [8] = qHTS assay to identify small molecule antagonists of the androgen receptor (AR) signaling pathway using the MDA cell line - cell viability counter screen (AID 743041; also: nearly all actives have a fitted effect of over 45% in size; also: potency is read from the fitted curve at half-maximal effect)
# How it was run: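 In this qHTS counter assay, fluorescence intensity after CellTiter-Fluor addition indicated viability of MDA-kb2 AR-luc cells given compounds and R1881 for 16 h at 37C.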
# [9] = molecular target: Androgen receptor (Homo sapiens) (UniProt P10275); experiment: qHTS assay to identify small molecule antagonists of the androgen receptor (AR) signaling pathway using the MDA cell line (AID 743042; also: nearly all actives have a fitted effect of over 55% in size)
# How it was run: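 MDA-kb2 cells (human breast carcinoma, stably carrying an MMTV-luciferase reporter responsive to AR and GR) were plated at 3,000 cells/well and preincubated 5 hr at 37C, then given compound plus R1881 agonist for 16 h. ONE-Glo luminescence was read.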
# [10] = qHTS assay for identifying genotoxic compounds that show differential cytotoxicity against isogenic chicken DT40 cell lines with known DNA damage response pathways - Rad54/Ku70 mutant cell line (AID 743015); also: nearly all actives have a fitted effect of over 60% in size; also: potency is read from the fitted curve at half-maximal effect
Compound,Potency [1],Potency [2],Potency [3],Potency [4],Potency [5],outcome [6],outcome [7],Potency [8],Potency [9],Potency [10]
C=C1C[C@@]23CC[C@H]4[C@@](C)(CCC[C@@]4(C)C(=O)O[C@@H]4O[C@H](CO)[C@@H](O)[C@H](O)[C@H]4O)[C@@H]2CC[C@]1(O[C@@H]1O[C@H](CO)[C@@H](O)[C@H](O[C@@H]2O[C@H](CO)[C@@H](O)[C@H](O)[C@H]2O)[C@H]1O[C@@H]1O[C@H](CO)[C@@H](O)[C@H](O)[C@H]1O)C3,inactive,inactive,inactive,inactive,inactive,inactive,inactive,inactive,inactive,–
CCC1NC(=O)c2cc(S(N)(=O)=O)c(Cl)cc2N1 (stereo not given),inactive,inactive,–,inactive,–,–,–,–,–,inactive
CN1CCCC(CC2c3ccccc3Sc3ccccc32)C1 (stereo not given),inactive,5.07 µM (active),7.17 µM (active),–,–,–,–,inactive,–,8.04 µM (active)
CC(O)c1ccccc1 (stereo not given),inactive,inactive,–,inactive,–,–,–,–,–,inactive
CCOC(=O)c1ccc(C#Cc2ccc3c(c2)C(C)(C)CCS3)nc1,inactive,23.7 µM (active),29.8 µM (active),inactive,–,–,–,inactive,–,–
CCc1ccccc1,inactive,inactive,inactive,inactive,–,–,–,inactive,–,–
Nc1nnc(-c2ccc([N+](=O)[O-])o2)o1,inactive,24.3 µM (active),19.3 µM (active),–,–,–,–,61.1 µM (active),–,19.3 µM (active)
CN(C)CCC=C1c2ccccc2C=Cc2ccccc21,inactive,8.41 µM (active),8.41 µM (active),–,–,–,–,inactive,–,–
CC(C)(O)c1ccc(CNC(=O)c2cccnc2Oc2ccc3nonc3c2)cc1,inactive,61.1 µM (active),68.6 µM (active),–,–,–,–,inactive,–,–
C/C=C\C/C=C/CCCCCCCCOC(C)=O,inactive,27.3 µM (active),27.3 µM (active),–,–,–,–,inactive,–,24.3 µM (active)
CCCCCCCCN,inactive,inactive,inactive,inactive,–,–,–,inactive,–,–
C[C@@H](CN(C)C)CN1c2ccccc2Sc2ccccc21,inactive,11.4 µM (active),11.4 µM (active),–,–,–,–,inactive,–,11.4 µM (active)
CCCCCCC(C)(C)C(=O)O,inactive,inactive,inactive,inactive,–,inactive,inactive,inactive,inactive,–
O=C1C(=O)c2ccccc2C(O)=C1C1CCC(c2ccc(Cl)cc2)CC1 (stereo not given),inactive,5.07 µM (active),inactive,inactive,–,–,–,inactive,–,–
CC(=O)[C@H]1[C@H](C#N)C[C@H]2[C@@H]3CC=C4C[C@@H](O)CC[C@]4(C)[C@H]3CC[C@@]21C,inactive,37.1 µM (active),37.1 µM (active),inactive,–,–,–,inactive,–,–
COc1cc(N)c(Cl)cc1C(=O)NC1CCN(CCCOc2ccc(F)cc2)CC1OC (stereo not given),inactive,11.4 µM (active),–,inactive,–,–,–,–,–,12.7 µM (active)
O[C@@H]1CO[C@H]2[C@@H]1OC[C@@H]2O,inactive,inactive,inactive,inactive,–,–,–,inactive,–,–
C=C(C)C(=O)OCCOCCOC(=O)C(=C)C,inactive,inactive,inactive,inactive,–,–,–,inactive,–,–
CC(C)C(O)(c1ccc(OC(F)(F)F)cc1)c1cncnc1 (stereo not given),inactive,48.4 µM (active),27.2 µM (active),inactive,–,–,–,inactive,–,–
CC(=O)Nc1ccc(C)cc1C,inactive,–,inactive,inactive,–,–,–,–,–,inactive
CC1=C(CC=O)C(C)(C)CCC1,inactive,54.5 µM (active),–,inactive,–,–,–,inactive,–,24.3 µM (active)
Clc1ccc(Nc2nnc(Cc3ccncc3)c3ccccc23)cc1,inactive,29.8 µM (active),–,inactive,–,–,–,inactive,–,–

Compound,Potency [1],Potency [2],Potency [3],Potency [4],Potency [5],outcome [6],outcome [7],Potency [8],Potency [9],Potency [10]
O=C1NC(=O)c2cc([N+](=O)[O-])ccc21,inactive,–,inactive,inactive,inactive,–,inactive,inactive,inactive,inactive
CC(C)(C)C(=O)C(=O)O,inactive,–,inactive,inactive,–,–,–,inactive,–,inactive
O=C1c2ccccc2C(=O)c2c(O)c(O)cc(O)c21,inactive,inactive,–,inactive,–,–,inactive,–,inactive,48.6 µM (active)
O=C(O)CCCCCCCCCCCBr,inactive,–,inactive,inactive,–,–,–,inactive,–,inactive
O=C(O)c1cccc(-c2noc(-c3ccccc3F)n2)c1,inactive,–,inactive,inactive,–,–,–,inactive,–,inactive
CCCCCC[C@@H](O)C/C=C\CCCCCCCC(=O)OCC(O)CO (stereo not given in full),inactive,inactive,–,inactive,inactive,inactive,inactive,–,inactive,–
C(=C\c1ccccc1)/c1ccccc1,inactive,–,inactive,inactive,–,–,–,–,–,inactive
O=C1CCCCCCCCCCOCCCCO1,inactive,inactive,–,–,–,–,–,inactive,–,–
CC(=O)OCC(=O)NCCCOc1cccc(CN2CCCCC2)c1,inactive,–,inactive,inactive,inactive,inactive,inactive,inactive,inactive,inactive
CCC(OCCCOC)OC(C)=O (stereo not given),inactive,–,inactive,inactive,–,–,–,–,–,inactive
COc1cc(C(=O)NCCCCCC(=O)O)cc(OC)c1OC,inactive,inactive,–,inactive,–,–,–,inactive,–,inactive
O=C1c2ccccc2C(=O)C1c1ccc(Br)cc1,inactive,inactive,–,inactive,inactive,–,inactive,inactive,inactive,inactive
CC/C=C1/OC(=O)c2ccccc21,inactive,inactive,–,inactive,inactive,inactive,inactive,–,inactive,inactive
CCC(=O)OC,inactive,–,inactive,inactive,inactive,inactive,inactive,inactive,inactive,inactive
C=CC(C)(CCC=C(C)C)OC(=O)CC(C)C (stereo not given),inactive,–,inactive,inactive,–,–,–,inactive,–,inactive
CN1C(C(=O)Nc2ccccn2)=C(O)c2sccc2S1(=O)=O,inactive,inactive,–,–,–,–,–,inactive,–,–
O=C(O)c1ccc(OCCCOc2ccc(C(=O)O)cc2)cc1,inactive,inactive,–,inactive,–,–,–,inactive,–,–
O=[N+]([O-])c1ccc(Nc2ccc(Nc3ccccc3)c(S(=O)(=O)O)c2)c([N+](=O)[O-])c1,inactive,–,inactive,inactive,–,–,–,–,–,inactive
C[C@@H](O[C@H]1OCCN(Cc2n[nH]c(=O)[nH]2)[C@H]1c1ccc(F)cc1)c1cc(C(F)(F)F)cc(C(F)(F)F)c1,21.3 µM (active),23.7 µM (active),–,–,–,inactive,inactive,–,–,23.7 µM (active)
COc1ccccc1N1CCN(CCCCNC(=O)c2ccc(-c3ccc(C(C)=O)cc3)cc2)CC1,inactive,–,inactive,inactive,–,–,–,–,–,inactive
C[C@@H](O)[C@H]1C(=O)N2C(C(=O)O)=C([C@H]3CCCO3)S[C@H]12,inactive,–,inactive,inactive,inactive,inactive,inactive,–,inactive,inactive
CN1C(=O)OC(C)(C)C1=O,inactive,–,inactive,inactive,–,–,–,inactive,–,inactive

Compound,Potency [1],Potency [2],Potency [3],Potency [4],Potency [5],outcome [6],outcome [7],Potency [8],Potency [9],Potency [10]
CCC(C)(C)OC,inactive,–,inactive,inactive,–,–,–,inactive,–,inactive
N#[N+]c1ccc2c(S(=O)(=O)[O-])cccc2c1O,inactive,–,inactive,inactive,–,–,–,inactive,–,inactive
O=C(CCCN1CC=C(n2c(=O)[nH]c3ccccc32)CC1)c1ccc(F)cc1,inactive,29.8 µM (active),–,inactive,–,–,–,inactive,–,–
CCCCCCNC(=O)n1cc(F)c(=O)[nH]c1=O,inactive,8.41 µM (active),–,–,–,–,–,inactive,–,–
C=CCc1ccccc1OCC(O)CNC(C)C (stereo not given),inactive,inactive,–,inactive,inactive,inactive,inactive,inactive,inactive,–
CCOC(=O)C1=C(C)NC(C)=C(C(=O)OC)C1c1cccc(Cl)c1Cl (stereo not given),inactive,23.7 µM (active),–,inactive,–,–,–,–,–,–
NNC(=O)CP(=O)(c1ccccc1)c1ccccc1,inactive,–,inactive,inactive,–,–,–,–,–,inactive
CC(CN(C)C)C(C)(O)Cc1ccc(Cl)cc1 (stereo not given),inactive,inactive,–,inactive,inactive,inactive,inactive,inactive,inactive,–
CCOC(=O)[C@H](CCc1ccccc1)N[C@@H](C)C(=O)N(CC(=O)O)C1Cc2ccccc2C1,inactive,21.1 µM (active),–,–,–,–,–,inactive,–,23.7 µM (active)
Cc1ccc(CO)cc1,inactive,–,inactive,inactive,–,–,–,inactive,–,inactive
Oc1cccc(Nc2ccccc2)c1,inactive,inactive,–,inactive,–,–,–,–,–,–
CC(C)=CC(=O)C=C(C)C,inactive,–,inactive,inactive,–,–,–,inactive,–,inactive
C=C/C(C)=C/C/C=C(\C)CCC=C(C)C,inactive,–,61.1 µM (active),inactive,–,–,–,inactive,–,48.6 µM (active)
CN1C(=O)c2ccccc2C1=O,inactive,–,68.6 µM (active),–,–,–,–,inactive,–,61.1 µM (active)
CC(C)(c1ccccc1)c1ccccc1,inactive,–,inactive,inactive,–,–,–,inactive,–,–
C=C(C)C(=O)OCCCCCCCCCCCCC,inactive,–,inactive,inactive,–,–,–,inactive,–,inactive
CCCCCCCCCCC(=O)O,inactive,–,inactive,inactive,–,–,–,inactive,–,inactive
O=C1c2ccccc2C(=O)C1c1nc2ccccc2c(Br)c1O,inactive,–,inactive,inactive,–,–,–,inactive,–,–
CO[C@]1(NC(=O)CSC(F)F)C(=O)N2C(C(=O)O)=C(CSc3nnnn3CCO)CO[C@H]21,inactive,–,inactive,inactive,–,–,–,–,–,–
CCCCCC#CC(=O)OC,inactive,–,inactive,inactive,–,–,–,inactive,–,–
